CYP2C9 inhib: blockers of cytochrome P450 2C9 activity – biochemical, luminescence, ADME assay, primary screen; P11712; CYP2C9 Supersomes, luciferin-H conversion; 96,000 tested, 20% active; AID 777, 2007; inhibition, % at 5 µM;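 active = blocking of liver enzyme CYP2C9 beyond about 50% at 5 µM, limit read from the data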
Target sequence (P11712 whole entry, looked up): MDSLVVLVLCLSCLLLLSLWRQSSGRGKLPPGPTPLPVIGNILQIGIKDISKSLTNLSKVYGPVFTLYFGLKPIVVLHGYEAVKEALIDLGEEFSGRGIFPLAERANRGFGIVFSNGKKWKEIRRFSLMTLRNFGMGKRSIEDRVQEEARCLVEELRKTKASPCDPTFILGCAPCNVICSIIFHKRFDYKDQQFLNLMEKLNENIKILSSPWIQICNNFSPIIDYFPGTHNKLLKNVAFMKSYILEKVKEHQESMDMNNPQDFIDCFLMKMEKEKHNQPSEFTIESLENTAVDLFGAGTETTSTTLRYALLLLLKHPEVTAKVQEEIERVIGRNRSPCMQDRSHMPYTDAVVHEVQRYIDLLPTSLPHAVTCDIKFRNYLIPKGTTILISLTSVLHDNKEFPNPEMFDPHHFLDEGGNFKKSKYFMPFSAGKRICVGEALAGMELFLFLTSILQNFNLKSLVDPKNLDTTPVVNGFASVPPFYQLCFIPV
Pyk2 oligo antag: antagonists of Pyk2 self-association, primary screen, Q293 cells, FERM NanoBiT luminescence, HTS | stronger effect = lower value | AID 1347419, 2020 | z-score (the deposit names both 25 µM and 10 µM) | 99,000 tested, 0.83% active;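 active = Z-score of -3 or lower, scaled per plate to the spread of control and sample wells; inactive = z-score above -3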;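 note: negative z-score means lost luminescence so less FERM oligomerization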
CYP2C19 activ: human CYP2C19 activators, primary screen, biochemical, luminescence. 96,000 tested, under 10 active. Cytochrome P450 2C19 (Homo sapiens), P33261. activation factor at 5 µM. recombinant CYP2C19, luciferin-H EGE luminescence; stronger effect = higher value; 0 = fully inhibited enzyme, 1 = untreated enzyme;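 active = activation factor of at least 2 at 5 µM in the primary screen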
CYP2C9 activ: human CYP2C9 activators, primary screen, biochemical, luminescence. AID 1024, 2008. Cytochrome P450 2C9 (Homo sapiens), P11712. recombinant CYP2C9, luciferin-H conversion; stronger effect = higher value; factor 1 = untreated enzyme, 0 = blocked. 96,000 tested, 1.4% active. activation factor at 5 µM;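 active = activation factor of 2 or more for CYP2C9 at a 5 µM dose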
CYP2C19 inh: blockers of cytochrome P450 2C19 activity – biochemical, luminescence, ADME assay, primary screen | inhibition, % at 5 µM | CYP2C19 Supersomes, luciferin-H EGE luminescence, 30 min | P33261 | 96,000 tested, 21% active;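 active = CYP2C19 inhibition above a set limit at 5 µM in the primary screen, cut at about 50% in these data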
Cav32 inh: Cav3.2 calcium influx blockers – cell-based, Fluo-4 calcium fluorescence, FDSS, MLSMR library, primary screen. Cav3.2-expressing cells; stronger effect = lower value. AID 449739, 2010. Voltage-dependent T-type calcium channel subunit alpha-1H (Homo sapiens), O95180. B-score at 10 µM. 100,000 tested, 4% active;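 active = single-dose well whose peak fluorescence ratio is a statistical outlier from its plate by either plate-standardised score or position-corrected B-score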
Hits are given with their value; - = inactive; . = no result shown. An excerpt weighted towards active compounds, which were near 27% of everything screened.

SMILES	CYP2C9 inhib	Pyk2 oligo antag	CYP2C19 activ	CYP2C9 activ	CYP2C19 inh	Cav32 inh
CCOC(=O)c1c(-c2ccccc2)csc1NC(=O)C1CCCO1 (centres undefined)	-	-	-	-	-	-
COc1ccc(C(=O)NC(C)c2nnc(SCC(=O)Nc3nc4ccccc4s3)n2C)cc1 (centres undefined)	72.1	-	-	-	65.4	-
COC(=O)C1=C(C)N(Cc2ccc(C)cc2)C(=O)/C1=C\c1ccc(O)c(OC)c1	92	-	-	-	52	-
NCCCC[C@@H]1NC(=O)[C@H](CCC(=O)O)NC(=O)c2cc([N+](=O)[O-])cc(I)c2OCC[C@@H](C(N)=O)NC1=O	.	.	.	.	.	-
CC(C)(C)c1nc(CN2CCOCC2)ccc1O	-	-	-	-	60	-
CCn1c(SCC(=O)Nc2nonc2C)nnc1-c1ccco1	-	-	-	-	86	.
Cc1cc(C)c(-c2c(O)c3cnn(-c4ccccc4)c3[nH]c2=O)c(C)c1	.	-	.	.	.	.
CCOc1ccc(OCc2ccc(C(=O)O)o2)cc1	-	-	-	-	70	-
On1c2c(c3c4nonc4ccc31)CCCC2	.	.	.	.	.	-5.84
CCOC(=O)c1ccccc1NC(=O)CSc1ncc(C(=O)OCC)c(N)n1	88	-	-	-	-	-
COCCn1c(SCC(=O)N2CCC(C)CC2)nc2ccccc2c1=O	-	-	-	-	-	-
CC12CCC(C(=O)N(c3ccccn3)c3ccccn3)(OC1=O)C2(C)C (centres undefined)	-	-	-	-	-	-
COc1ccc(Cl)cc1S(=O)(=O)N1CCCC1	-	-	-	2	-	-
Cc1cc(C)n(S(=O)(=O)c2cc(C)c(C)cc2C)n1	-	-	-	-	-	-
CN(C)Cc1cc(C(C)(C)c2cc(CN(C)C)c(O)c(CN(C)C)c2)cc(CN(C)C)c1O	.	-	.	.	.	-
COc1ccc(S(=O)(=O)n2oc(=O)cc2-c2ccccc2)cc1OC	-	-	-	-	97	-
COC(=O)c1cn(Nc2ncc(C(F)(F)F)cc2Cl)c(=O)c2ccccc12	-	-	-	-	52.5	-
CC1CC(C)CN(C(=O)c2ccc3c(c2NCCO)C(=O)c2ccccc2C3=O)C1 (centres undefined)	94.6	-	-	-	93.6	-
COc1ccccc1C1=NOC(COC(=O)c2ccc3ccccc3n2)C1 (centres undefined)	-	-	-	2.2	-	-
COc1ccc(OC)c(S(=O)(=O)NCCc2ccccc2)c1	69	-	-	-	87	-
CCCS(=O)(=O)N1CCCC(C(=O)NCCc2ccc(Cl)cc2)C1 (centres undefined)	55.5	-	-	-	-	-
O=C(NCc1ccccc1)c1c[nH]c2cc3c(cc2c1=O)OCCO3	.	-	.	.	.	-
Cn1nnnc1SCCNCc1cccc2ccccc12	-	-	-	-	85.6	-
COc1ccc(C2C(C#N)=C(N)OC3=C2C(=O)CC(C)C3)c(OC)c1OC (centres undefined)	58	-	-	-	-	-
CCc1cc(/C(Cc2ccc3ccccc3n2)=N\O)c(O)cc1O	73.4	-	-	-	90.3	-3.86
SMILES	CYP2C9 inhib	Pyk2 oligo antag	CYP2C19 activ	CYP2C9 activ	CYP2C19 inh	Cav32 inh
Cc1ccc(C)c(-n2nnnc2SCC(=O)Nc2c(C)n(C)n(-c3ccccc3)c2=O)c1	-	-	-	-	-	-
CC(C)N(Cc1ccccc1)C(=O)COC(=O)c1ccc2c(c1)OCCO2	-	-	-	-	-	-
CCCCCCN=CC1=C(O)C(C(=O)OC)C(C)(C)CC1=O (centres undefined)	-	-	-	-	-	.
CCOC(=O)c1cnc(SCC(=O)c2ccc(C)cc2)nc1N	.	-	.	.	.	-
COc1cc([N+](=O)[O-])ccc1NC(=O)CCCOc1cccc(C)c1	-	-	-	-	-	-3.4
CCSCc1nnc(SCC(=O)c2ccc(OC)cc2)n1C	-	-	-	-	89.5	-
Cc1cc2ccccc2c(=O)n1CC(=O)NCC(=O)N(C)C1CCCCC1	-	-	-	-	-	-
CC(C)Oc1cc(O)c2c(=O)c(-c3ccc(O)cc3)coc2c1	96	.	-	-	-	-
COc1ccc(NC(=O)COC(=O)[C@@H]2CCCN2C(=O)c2cccs2)cc1	60.0	-	-	-	-	-
CCCCS(=O)Cc1ccccc1 (centres undefined)	-	-	-	-	-	-
COc1ccc(NC(=O)CSc2ccc3c4c(cccc24)C(=O)c2ccccc2-3)cc1	84	-	-	-	-	-
CCNC(=O)CSc1nc2cc(OC)c(OC)cc2c(=O)n1CCC1=CCCCC1	52	.	-	-	52	.
COc1cc(OC)cc(C(C)=O)c1	-	-	-	-	-	-
CCOCc1nnc(NC(=O)c2c(OC)cccc2OC)s1	-	-	-	-	-	-
O=C(NCCCN1CCCC1=O)c1cc(=O)c2ccccc2o1	-	-	-	-	-	-
Cn1c(SCC(=O)Nc2cc(=O)n(C)c(=O)n2C)nnc1-c1cccs1	-	.	-	-	-	.
CC1Cc2nc(SCC(=O)NC3CCCCC3)n(C)c(=O)c2S1 (centres undefined)	-	-	-	-	-	-
Cc1cc(C(=O)NCc2cccnc2)cs1	-	-	-	-	-	-
Cc1ccc(N2CCN(C(=O)c3ccccc3Br)CC2)c(C)c1	62	-	-	-	98	-
CCCn1c(SCC(=O)N2c3ccccc3CCc3ccccc32)nc2c1c(=O)n(C)c(=O)n2C	-	-	-	-	-	-
CCOC(=O)c1c(C)noc1CP(=O)(c1ccccc1)c1ccccc1	.	-	.	.	.	-
N/C(=N\c1nc2c(c(=O)[nH]1)CCCC2)Nc1ccccc1Sc1ccccc1	63	-	-	-	-	-
O=C(CN1CCN(c2ccc(F)cc2)CC1)Nc1nnc(-c2ccccc2)s1	-	-	-	-	-	-
CC(C)C(=O)Nc1nnc(SCC(=O)Nc2ccc3c(c2)OCO3)s1	.	-	.	.	.	.
C/C=C/c1c(F)c(F)c(Oc2ccc(C(=O)O)cc2)c(F)c1F	81.0	-	-	-	-	-
Cc1ccccc1S(=O)(=O)Cc1ccc(C(=O)NCCCOC(C)C)o1	-	-	-	-	-	-
CCOc1ccccc1N1CCN(C(=O)c2cc[n+]([O-])cc2)CC1	-	-	-	-	80.2	-
Cc1ccc(NC(=O)CCn2c(=O)oc3ccccc32)c(C)c1	-	-	-	-	-	-
NC(=O)CC(NC(=O)Cc1cccc2ccccc12)c1ccc(N2CCc3ccccc3C2)c([N+](=O)[O-])c1 (centres undefined)	.	.	.	.	.	-
